The list is not random: actives were taken first. Their share in the collection is about 4.9%.
PP5 inh: PP5 (human) phosphatase inhibition | purified PP5c, OMFP substrate fluorescence | inhibition, % at 6.7 µM | 320,000 tested, 0.18% active | AID 1987;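 active = inhibition above the campaign's mean inhibition across all tested compounds plus 3 SD, cut at about 9.5% in these data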;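 note: 0% = DMSO only and 100% = 100 µM cantharidin control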
Beta apoptosis: blocks beta cell apoptosis. INS-1E cytokine-induced death, ATP luminescence, 48 h; percent of positive-control rescue, neutral wells zero. protection from apoptosis, % (concentration not given with the values). 300,000 tested, 0.8% active;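 active = Every replicate reaches about 75%, or at least half do and their mean reaches it too, limit read from the data; inconclusive = At least half of replicates reach the limit but their mean does not; inactive = Under half of replicates reach the limit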;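 note: 0% = cytokine-treated negative control wells and 100% = positive control rescue; higher means more ATP so stronger rescue from cytokine killing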
CSC inhib: cancer stem cell inhibition | inhibition, % at 7.5 µM | cancer stem cell-like cells viability, luminescence | 300,000 tested, 1.1% active; in the data active = inhibition above about 75%; inconclusive = no clear call, values can overlap the other calls; tested in HMLE shEcad cells
Calb FLC: C. albicans growth modulation with fluconazole | C. albicans CaCi-2 (fluconazole-resistant clinical isolate) + fluconazole, Alamar Blue growth, 48 h | growth inhibition, % (concentration not given with the values) | 300,000 tested, 0.57% active;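 active = growth inhibition above about 58% in most replicates, limit read from the data, passing the limit was not always enough; inconclusive = exactly half the replicates above a set limit; inactive = most replicates below a set limit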;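 note: all wells also contain fluconazole at 8 µg/ml as a sub-toxic cotreatment; 0% = median of DMSO wells and 100% = median of geldanamycin control wells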
PP1 inh: PP1-alpha (human) inhibition in PP5 counter-screen; 320,000 tested, 0.9% active; inhibition, % at 6.7 µM; purified PP1alpha, OMFP fluorescence;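 active = inhibition above the mean inhibition of all tested compounds plus 3 SD, computed separately for each screening campaign, cut at about 15% in these data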
Mdm2-MdmX inh: inhibitors of human Mdm2/MdmX interaction | SaOS-2 split-luciferase Mdm2/MdmX complementation, luminescence | inhibition, % at 8 µM | 330,000 tested, 3% active | AID 485346;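 active = inhibition of at least 50% at 8 µM in the primary screen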
Target sequence (O15151 whole entry, looked up): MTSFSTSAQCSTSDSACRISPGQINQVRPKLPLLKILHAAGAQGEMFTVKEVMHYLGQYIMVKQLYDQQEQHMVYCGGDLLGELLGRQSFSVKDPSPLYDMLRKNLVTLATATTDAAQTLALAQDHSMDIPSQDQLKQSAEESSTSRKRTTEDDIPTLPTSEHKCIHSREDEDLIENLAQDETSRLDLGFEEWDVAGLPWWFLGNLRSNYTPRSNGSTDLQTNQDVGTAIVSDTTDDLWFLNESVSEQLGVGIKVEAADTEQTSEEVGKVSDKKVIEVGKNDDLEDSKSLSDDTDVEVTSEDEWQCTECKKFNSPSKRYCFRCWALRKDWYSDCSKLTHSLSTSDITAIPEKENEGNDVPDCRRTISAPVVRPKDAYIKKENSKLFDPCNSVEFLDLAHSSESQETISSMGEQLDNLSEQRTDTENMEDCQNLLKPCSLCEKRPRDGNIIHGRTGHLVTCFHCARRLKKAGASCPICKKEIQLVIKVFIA
Target sequence (Q00987 whole entry, looked up): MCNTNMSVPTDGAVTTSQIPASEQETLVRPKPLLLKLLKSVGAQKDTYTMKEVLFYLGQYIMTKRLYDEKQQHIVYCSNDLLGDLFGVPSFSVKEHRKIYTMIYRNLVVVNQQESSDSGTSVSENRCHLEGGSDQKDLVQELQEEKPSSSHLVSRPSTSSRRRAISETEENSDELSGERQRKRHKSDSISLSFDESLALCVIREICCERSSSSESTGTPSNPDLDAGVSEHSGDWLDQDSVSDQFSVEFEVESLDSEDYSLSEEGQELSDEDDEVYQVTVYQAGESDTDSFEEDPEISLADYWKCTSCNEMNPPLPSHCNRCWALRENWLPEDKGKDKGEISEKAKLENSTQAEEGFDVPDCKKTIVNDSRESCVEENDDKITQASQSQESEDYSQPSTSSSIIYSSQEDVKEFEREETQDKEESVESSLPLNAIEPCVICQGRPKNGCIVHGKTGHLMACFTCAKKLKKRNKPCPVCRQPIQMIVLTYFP
PP5 inh confirm: confirmation of human PP5 phosphatase inhibitors; Purified PP5, fluorogenic phosphatase substrate, fluorescence; shares compounds with PP5 inh; inhibition, % at 6.7 µM; AID 2331; 460 tested, 22% active; in the data active = inhibition above about 9.5%
PP1 inh counter: inhibits human PP1 phosphatase in PP5 counter-screen; PP1 enzyme, fluorescent phosphatase substrate; inhibition, % at 6.7 µM; AID 2355; 460 tested, 4% active; shares compounds with PP5 inh; in the data active = inhibition above about 16%
Numbers without * were called inactive; ? = inconclusive; · = no result shown; ! = not confirmed by another sample.

SMILES	PP5 inh	Beta apoptosis	CSC inhib	Calb FLC	PP1 inh	Mdm2-MdmX inh	PP5 inh confirm	PP1 inh counter
Cc1ccc(-c2c(C)sc(NC(=O)C3C4CCC(O4)C3C(=O)O)c2C(=O)OC(C)C)cc1 (configuration not stated)	13.3*	-6.2	-7.5	-14.8	8.9	21.7	-2.5	2.8
Cc1nnc(NC(=O)C2C3C=CC(O3)C2C(=O)O)s1 (configuration not stated)	16.2*	-8.0	-0.6	?	1.4	-16.2	15.7*	13.3
CCOc1ccc(N=C/C=C/c2ccccc2)c(O)c1	9.9*	0.5	-2.6	-18.5	7.0	15.5	0.8	0.0
O=C(NNc1nc(-c2ccccc2)cs1)c1cccs1	1.0	-0.9	21.2	7.2	-0.9	37.4	·	·
O=C(Nc1ccc(Cl)c(C(F)(F)F)c1)[C@@H]1CC=C[C@@H]2CCN(Cc3ccccc3)C(=O)[C@@H]21	1.9	-0.4	1.1	3.3	1.2	15.5	·	·
Cc1cccc(NC(=O)C2CCN(S(C)(=O)=O)CC2)c1C	10.6*	3.0	-11.1	-4.0	-0.6	3.2	-7.5	-5.5
CCOc1ccc(-c2[nH]ncc2Oc2cccc(OC)c2)c(O)c1	11.8*	-1.1	30.3	-5.9	9.8	36.1	3.9	4.3
CC(C)CC(c1nnnn1CC1CCCO1)N1CCN(c2cccc(Cl)c2)CC1 (configuration not stated)	0.6	-5.0	64.8	6.9	0.4	2.1	·	·
CC(C)COC(=O)N1CC(O)CC1C(=O)O (configuration not stated)	11.0*	-0.2	-9.0	-9.1	-10.3	3.2	-1.3	-2.0
CC(C)NC(=O)c1ccccc1NC(=O)CCc1ccccc1	10.1*	5.2	-10.8	23.6	4.0	-6.3	-1.6	-2.9
CC(C)c1ccc(Nc2nnc(SCC(=O)Nc3ncc(S(=O)(=O)c4ccc([N+](=O)[O-])cc4)s3)s2)cc1	-3.1	11.1	1.3	-2.2	-0.6	44.2	·	·
CCOc1ccc(NCC(=O)N/N=C/C=C/c2ccccc2)cc1	-1.5	3.3	-5.8	-2.4	7.8	-9.1	·	·
CC(C)C(=O)Nc1nnc(SCC(=O)Nc2ccc3c(c2)OCCO3)s1	12.8*	6.8	0.4	-1.5	-10.3	-8.8	-4.7	-2.0
O=C(NCc1ccccn1)Nc1ccccc1C(F)(F)F	3.1	15.1	-12.6	-6.2	-3.4	14.8	·	·
CCc1ccc(C(=O)NNC(=S)Nc2ccc(S(N)(=O)=O)cc2)s1	14.2*	-5.0	-10.6	-12.7	-0.8	6.2	-1.7	0.7
COc1ccccc1CN1CCNC(=O)C1CC(=O)NCCc1cnccn1 (configuration not stated)	3.8	-0.1	-2.6	9.2	-4.3	9.0	·	·
CCOC(=O)C(NC(=O)Nc1ccc(O)cc1)(c1ccccc1)C(F)(F)F (configuration not stated)	10.6*	·	13.5	3.3	-9.7	5.1	1.2	-0.1
Oc1ccccc1NCC(O)Cn1ccc2ccccc21 (configuration not stated)	9.8*	-6.8	7.0	30.8	11.6	1.6	4.1	-1.6
COc1ccc(N=Cc2cc(Cc3ccccc3Cl)cc([N+](=O)[O-])c2O)cc1OC	0.7	-1.5	·	?	-0.2	15.6	·	·
O=C(NC1CCCCNC1=O)c1ccccc1 (configuration not stated)	1.6	3.4	-8.2	-1.7	0.3	28.2	·	·
c1ccc(-c2c[n+]3c(n2-c2ccccc2)CCC3)cc1	4.2	25.0	-2.4	0.7	-0.4	20.1	·	·
COc1ccc(S(=O)(=O)NCCc2c[nH]c3ccc(C)cc23)cc1	·	·	·	-2.2	·	-8.4	·	·
Cc1cc2nnc(SCC(=O)Nc3ccc(Cl)cc3)n2c(N)n1	-1.0	5.3	-7.5	-15.3	-0.6	-24.1	·	·
O=C(NCCc1cccnc1)C1CCC(=O)N(CCc2cccc(F)c2)C1 (configuration not stated)	·	-1.9	·	4.7	·	18.0	·	·
CCCCOC(=O)Cn1c(=O)n(CC(=O)OCCCC)c2ccccc21	3.3	-4.1	-2.1	-1.6	2.2	-8.5	·	·
SMILES	PP5 inh	Beta apoptosis	CSC inhib	Calb FLC	PP1 inh	Mdm2-MdmX inh	PP5 inh confirm	PP1 inh counter
COc1cc(C=O)ccc1OC(=O)Nc1ccccc1	11.5*	-5.8	-6.6	-5.1	-1.7	15.8	-2.5	-1.8
CCC(C)C1/C=C\CC(NC(=O)OCC2c3ccccc3-c3ccccc32)CC(=O)N1Cc1ccccc1 (configuration not stated)	·	·	·	·	·	42.7	·	·
COc1c(O)cc2c(c1O)C(=O)CC(c1ccccc1)O2 (configuration not stated)	·	·	·	-6.6	·	-46.8	·	·
CN(C)C(=O)CSc1nnc2sc3ccccc3n12	2.0	-1.4	-1.3	-1.4	2.0	0.0	·	·
CCOc1ccc(S(=O)(=O)NC(Cc2c[nH]c3ccccc23)C(=O)O)cc1 (configuration not stated)	0.9	-1.1	0.0	-6.0	-0.9	-23.3	·	·
O=[N+]([O-])c1cc(CN(CCO)CCO)ccc1O	-0.5	-2.1	-2.6	4.8	0.7	-12.2	·	·
CCN(CC)c1ccc(/C=N/NC(=O)c2ccoc2C)c(O)c1	2.7	100.5*	43.3	-1.8	2.9	39.0	·	·
CCOC(=O)N1CCN(C(=O)c2cccn3c(=O)c4cc(Cl)ccc4nc23)CC1	11.1*	2.5	-4.9	21.5	0.6	-6.9	-5.4	-4.8
O=C1c2ccccc2C(=O)C1(O)O	15.7*	4.2	3.6	·	5.2	8.0	4.8	14.0
COc1cccc(CSCC(=O)NCCc2ccccc2)c1OC	10.4*	-7.0	-17.7	10.7	-5.4	6.8	-4.6	-5.0
CC(=O)N(CN1C(=O)c2ccc([N+](=O)[O-])cc2C1=O)c1cccc(C(=O)O)c1	22.9*	-4.3	-21.7	0.0	0.2	17.5	-1.7	-3.9
O=C(NC1CC1)c1ccc2c(Cl)c3c(nc2c1)CCCC3	-1.7	-0.2	4.9	30.2	-2.1	-23.2	·	·
O=C(Nc1nnc(C2=COCCO2)o1)c1ccc(S(=O)(=O)N2CCCC2)cc1	3.6	0.1	6.8	-19.7	-1.4	22.4	·	·
Cc1ccnc(N/N=C/c2ccccc2)n1	0.5	1.8	-4.3	11.1	-3.9	-20.0	·	·
O=C(NCCCc1nc2ccccc2[nH]1)c1cccs1	-3.2	-4.1	-11.5	2.2	-2.0	15.6	·	·
CCn1c(=O)cc(SCC(=O)NCc2ccco2)c2ccccc21	1.3	-4.7	·	7.1	-3.3	·	·	·

High-throughput results as filed in PubChem.
